Screening results from PubChem.
Insulin prom inh: TRM-6 insulin promoter activity inhibition; TRM-6 cells (human fetal islet line), insulin promoter-eGFP reporter, imaging; reporter expression induced with tamoxifen; inhibition, % at 2 µM; 130,000 tested, 0.9% active; AID 1273;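 active = inhibition above the mean plus 3 SD, with well images judged a real hit on visual review, cut at about 60% in these data, passing the limit was not always enough; inconclusive = inhibition over the cutoff but images rejected on review; inactive = inhibition not above the cutoff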
Ins promoter up: MIN6 insulin promoter up-regulation; MIN6 insulin promoter-GFP reporter, high-content imaging; active compounds read high; 190,000 tested, 0.3% active; z-score at 5 µM; AID 1625;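 active = z-score above 3 at 5 µM with at least 500 cells counted in the well; inconclusive = wells under 500 cells, flagged as cytotoxic or low count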
L major viab: Leishmania major promastigote growth inhibition; Leishmania major promastigotes, resazurin fluorescence viability; inhibition, % at 10 µM; 200,000 tested, 9% active; in the data active = inhibition above about 50%;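 note: promastigotes grown with compound for 44 hours at 28 °C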
Cl transport mod: modulators of human KCC2 chloride dependent transport. KCC2 cells, thallium flux FluoZin-2 fluorescence. B-score of Tl+ flux slope (higher = more flux/activation; lower = inhibition) at 10 µM. 190,000 tested, 2.2% active. AID 1456;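 active = thallium flux slope and its plate-corrected score both differing from the plate sample mean at a set confidence after two filtering rounds, in either direction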;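 note: slope of fluorescence scaled to starting intensity during 10 to 20 s after thallium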
WT yeast gro inh: growth inhibition of WT yeast, mitochondrial fusion screen | mitochondrial fusion phenotypic screen, WT strain | inhibition, % at 10 µM | 190,000 tested, 2.1% active | AID 1362; in the data active = inhibition above about 58%; tested in S. cerevisiae
ROMK mod: modulates human ROMK potassium channel activity. Tet-inducible ROMK, thallium flux fluorescence; actives lie on both sides. B-score at 10 µM. 130,000 tested, 2% active. AID 1918;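 active = signal ratio slope over the read window, or its plate-corrected B-score, at least 3 SD from the plate mean, either direction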;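 note: B-score of the F/F0 ratio slope over 7 to 12 s after thallium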
Target sequence (P48048 whole entry, looked up): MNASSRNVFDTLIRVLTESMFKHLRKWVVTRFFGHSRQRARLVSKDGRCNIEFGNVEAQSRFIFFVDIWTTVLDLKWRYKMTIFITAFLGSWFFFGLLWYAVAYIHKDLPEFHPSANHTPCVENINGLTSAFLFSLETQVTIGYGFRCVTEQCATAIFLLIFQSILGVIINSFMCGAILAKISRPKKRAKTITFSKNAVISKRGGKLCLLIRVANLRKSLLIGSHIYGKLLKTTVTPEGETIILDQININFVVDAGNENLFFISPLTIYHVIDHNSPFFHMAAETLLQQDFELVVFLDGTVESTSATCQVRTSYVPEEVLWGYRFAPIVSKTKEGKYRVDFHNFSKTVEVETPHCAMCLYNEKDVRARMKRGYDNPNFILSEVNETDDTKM
ROMK retest: retested hit modulating human ROMK potassium channel | shares compounds with ROMK mod | ROMK thallium flux, fluorescence ratio; active compounds read low | normalized thallium flux (F/F0 slope) at 10 µM | 3,000 tested, 54% active;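 active = Flux at 10 µM at least 3 SD below or above vehicle control mean in one or both replicates; inconclusive = no clear call, values can overlap the other calls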
Hits are given with their value; n = inactive; u = inconclusive; x = not tested or not shown. A selection: hits, their analogues and other compounds. The true share with any hit is near 12%.

SMILES | Insulin prom inh | Ins promoter up | L major viab | Cl transport mod | WT yeast gro inh | ROMK mod | ROMK retest
O=S(=O)(/N=C(/Nc1ccc(F)cc1F)c1ccc(Cl)cc1)c1ccccc1 | n | x | n | n | n | x | x
Cc1cccc(-c2nc(CSCC(=O)N3CCN(c4ccccn4)CC3)c(C)o2)c1 | n | x | n | x | n | -4.3 | 0.053
Cc1cccn2c(=O)c(/C=C3\SC(=S)NC3=O)c(NCCCN3CCOCC3)nc12 | x | x | x | n | x | x | 0.053
COc1ccc(/C=C(/C#N)C(=O)Nc2cccc([N+](=O)[O-])c2)cc1C(=O)O | x | n | n | n | n | n | x
CC(/C=C1\NC(=S)NC1=O)=C\c1ccccc1 | x | n | x | n | x | x | x
COc1ccccc1Cn1c(CCCO)nc2ccccc21 | n | n | n | x | n | -3.8 | u
COc1ccc([C@H]2[C@H](C(=O)OC(C)(C)C)N3N=Cc4ccccc4C3C23C(=O)c2ccccc2C3=O)c(OC)c1 (stereo not given in full) | n | n | n | n | n | x | 0.06
O=C1/C(=C/c2ccccc2)CCCc2ccccc21 | n | n | n | n | n | x | x
CCSc1nc2sc3c(c2c2nnc(SCC(=O)NCc4ccco4)n12)CCCC3 | n | x | n | n | x | n | n
Cc1oc(-c2ccccc2F)nc1CN1CCC(C(=O)NC2CCCCCCC2)CC1 | x | n | n | n | n | -4.6 | 0.058
CCOc1ccccc1NC(=O)C(NCC1(N2CCCCC2)CCCCC1)c1ccccc1 (stereo not given) | n | n | 66.3 | n | n | -3.44 | 0.0642
C/C(=N\Nc1nc(C(=O)O)cs1)c1ccccc1 | x | n | n | n | n | x | n
CC1=NN(c2ccccc2)C(=O)/C1=C/N(C)C | x | n | x | n | x | x | x
O=C(Nc1ccc(O)c(-c2nc3ccccc3o2)c1)C1(c2ccc(Br)cc2)CCCC1 | x | n | n | n | n | x | n
c1ccc(Nc2nc(N3CCCC3)nc(N3CCCC3)n2)cc1 | n | n | n | n | n | x | x
O=C(O)CCC(=O)N1CCC(C(=O)c2cccc(Cl)c2)CC1 | n | n | n | x | n | n | x
COc1ccc(N=C2S/C(=C\c3ccc(N4CCOCC4)o3)C(=O)N2CCc2c[nH]c3ccccc23)cc1 | n | x | 100 | n | n | x | 0.058
O=C(O)c1ccc(OCCn2ccnc2)cc1 | n | n | n | x | n | n | n
COC(=O)CC1C(=O)NC2CCCCC2N1C(=O)CCl (stereo not given) | x | n | x | n | x | x | x
C/C(CC(=O)Nc1cccc2c1CCCC2)=N\NC(=O)c1cccc2ccccc12 | n | n | n | n | n | x | x
CC(Sc1ccc(Cl)cc1)C(=O)Nc1ccc(S(=O)(=O)N2CCOCC2)cc1 (stereo not given) | n | n | n | n | n | x | x
O=C(c1ccc(-n2c(SCc3cccc(F)c3)nc3ccccc3c2=O)cc1)N1CCOCC1 | n | n | n | n | n | -3.4 | 0.059
CCC(=O)N1CCN(c2ccccc2NC(=O)COc2cc(C)ccc2C(C)C)CC1 | n | n | n | n | 67 | -3.5 | 0.066
CCCCCCCC[n+]1cccc2c3ccccc3ccc21 | n | u | 101 | n | 80 | x | 0.052
COc1cccc(-c2cc(C(=O)Nc3cccc(O)c3)no2)c1 | n | n | n | n | n | x | x
SMILES | Insulin prom inh | Ins promoter up | L major viab | Cl transport mod | WT yeast gro inh | ROMK mod | ROMK retest
CCn1nc2cc(C(=O)NCc3cc(C(F)(F)F)cc(C(F)(F)F)c3)ccc2c1OC | x | n | n | n | n | n | x
N#C/C(=C\c1ccncc1)c1nc2ccccc2c(=O)[nH]1 | x | n | n | n | n | -4.93 | 0.0512
O=[N+]([O-])c1cc(C(F)(F)F)ccc1NC1CCN(Cc2ccccc2)CC1 | x | n | x | n | x | n | x
CC1CCCCC1NC(=O)/C(C#N)=C/c1ccccc1F (stereo not given) | n | n | 100.2 | n | 72.6 | -5.75 | 0.0428
O=C(COC(=O)/C=C/c1ccc(S(=O)(=O)N2CCOCC2)cc1)NCc1ccc(F)cc1 | x | n | n | n | n | 5 | n
CCCCNc1cc(C)nc(NCc2ccccc2)n1 | x | u | 101 | n | n | -4.1 | 0.051
COc1ccccc1/C=C(\C#N)C(=O)Nc1ccc(S(N)(=O)=O)cc1 | n | n | n | n | n | -3.3 | 0.061
Cc1cccc(N2CCN(C(c3ccccc3)c3nnnn3C(C)(C)C)CC2)c1C (stereo not given) | n | x | n | n | 75 | -3.3 | n
Cc1ccc(S(=O)(=O)Oc2ccc(/C=C(/NC(=O)c3ccccc3)C(=O)NCCCC(=O)O)cc2)cc1 | x | n | n | n | n | n | x
O=C(CSc1nnnn1C1CCCC1)Nc1ccc2c(c1)OCO2 | n | n | n | n | n | n | x
COC(=O)c1cc2c(=O)n3ccccc3nc2n(Cc2cccnc2)c1=N | n | x | n | n | x | x | x
COc1ccc(/C=C/C(=O)NC(=S)NN2CCCCC2c2cccnc2)cc1OC (stereo not given) | x | n | n | n | n | x | x
N#C/C(=C/c1ccc(F)cc1)C(N)=S | x | n | n | n | n | -3.1 | 0.051
COc1ccc(C(=O)Nc2ccc3nc(N4CCCCC4)cc(C)c3c2)c(OC)c1 | n | n | n | n | n | n | x
CC1=Nc2ccccc2N=C(NC(=O)CN2CCN(c3ccccc3)CC2)C1c1ccccc1 (stereo not given) | x | n | n | n | n | 3.2 | n
CN(Cc1ccccc1)c1ccc2nnc(-c3ccccc3)n2n1 | n | n | n | n | n | -3.7 | 0.065
CCOC(=O)N1CCN(S(=O)(=O)c2ccc(C(=O)NNc3nc4c(C)cccc4s3)cc2)CC1 | n | n | n | n | n | n | x
CCN1C(=O)/C(=C/c2ccc(C)s2)NC1=S | n | n | n | x | n | 4.64 | n
NC(=O)NC(CC(=O)NCCCc1ccccc1)c1ccccc1Cl (stereo not given) | n | n | n | n | n | n | x
Cc1c(NC(=O)CSc2ccccc2F)c(=O)n(-c2ccccc2)n1C | x | n | n | n | n | -2.2 | n
COc1cccc(NC(=O)Cn2c(=O)n(CCC(=O)NC3CCN(Cc4ccccc4)CC3)c(=O)c3ccccc32)c1 | x | n | x | n | x | x | x
COc1ccccc1N=C(C)C1=C(O)CC(c2ccccc2)CC1=O (stereo not given) | n | n | 53 | n | n | 8 | n
COc1cc(NS(=O)(=O)c2ccc(F)cc2)c(C(=O)O)cc1OC | n | n | n | x | n | n | x
Cc1ccccc1C(=O)Oc1ccc(-c2csnn2)cc1 | x | n | x | n | x | x | x
COc1ccc2c(Cl)c(C(=O)N/N=C3\CCCC(=O)C3)sc2c1 | x | n | n | n | n | -3.1 | n
CCCn1c(=N)n(CC(=O)c2ccc([N+](=O)[O-])cc2)c2ccccc21 | n | n | 64 | x | n | -4.4 | n
CCOc1ccc(NC(=O)CCN2CCN(S(=O)(=O)c3cc(Cl)ccc3OC)CC2)cc1 | n | n | 99 | x | n | -2.4 | 0.062
O=C(Nc1ccc(O)cc1)/C(=C/c1ccco1)NC(=O)c1ccccc1 | x | n | x | n | x | x | x
COc1ccc(OCCn2c(=N)n(CCO)c3ccccc32)cc1 | n | n | n | n | x | n | x
